Records with an inconclusive call do not appear. The source made the active and inactive calls. Calls follow the shape of the dose curve; as a rule, active = well fitted inhibition curve with a large enough effect; inconclusive = small, poorly fitted or top-dose-only effect; inactive = flat fitted curve, though single readings scatter.
How the values were obtained:
Assay in all cases: qHTS profiling for inhibitors of Plasmodium falciparum proliferation (AID 504749); also: nearly all actives have a fitted effect of over 60% in size
Conditions in all cases: P. falciparum in erythrocytes, SYBR Green DNA, 72 h; series mostly up to 28.7 µM
CP256 = tested on: CP256
How it was run: (§1)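 SYBR Green fluorescence (ex 485 nm, em 535 nm) reports parasite DNA after 72 h compound exposure of infected red cells at 0.3% parasitemia, 2.5% hematocrit; signal normalized to 0.29 uM artemisinin and vehicle wells.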

CP260 = tested on: CP260
How it was run: as §1

CP262 = tested on: CP262
How it was run: as §1

CP265 = tested on: CP265
How it was run: as §1

CP268 = tested on: CP268
How it was run: as §1

CP269 = tested on: CP269
How it was run: as §1

CP286 = tested on: CP286
How it was run: as §1

CP291 = tested on: CP291
How it was run: as §1

CP297 = tested on: CP297
How it was run: as §1

CP305 = tested on: CP305
How it was run: as §1

CP315 = tested on: CP315
How it was run: as §1

CP325 = tested on: CP325
How it was run: as §1

CP329 = tested on: CP329
How it was run: as §1

CP335 = tested on: CP335
How it was run: as §1

DFO2036 = tested on: DFO2036
How it was run: as §1

DIV14 = tested on: DIV14
How it was run: as §1

DIV17 = tested on: DIV17
How it was run: as §1

DIV30 = tested on: DIV30
How it was run: as §1

Dd2 = tested on: Dd2
How it was run: as §1

ECU = tested on: ECU
How it was run: as §1

FAB9 = tested on: FAB9
How it was run: as §1

GB4 = tested on: GB4
How it was run: as §1

HB3 = tested on: HB3
How it was run: as §1

ICS = tested on: ICS
How it was run: as §1

JCK = tested on: JCK
How it was run: as §1

N140 = tested on: N140
How it was run: as §1

P94_40 = tested on: P94_40
How it was run: as §1

PAD = tested on: PAD
How it was run: as §1

PC15 = tested on: PC15
How it was run: as §1

PC26 = tested on: PC26
How it was run: as §1

PC49 = tested on: PC49
How it was run: as §1

SC27B = tested on: SC27B
How it was run: as §1

TAB109 = tested on: TAB109
How it was run: as §1

TAB113 = tested on: TAB113
How it was run: as §1

TAB165 = tested on: TAB165
How it was run: as §1

Measured: Potency

CCOC(=O)c1cncn1[C@@H](C)c1ccccc1
inactive: all assays above

Reference: PubChem BioAssay (NCATS)
